Only some compounds are listed: those with a hit (about 4.8% of all), similar ones and a draw of the others.
APP 5'UTR act: activators of APP 5'UTR luciferase reporter, primary screen, SH-SY5Y cells; activation, % at 2 µM; SH-SY5Y APP 5'UTR luciferase reporter, luminescence; zero percent = DMSO vehicle wells; 190,000 tested, 1% active; AID 1276, 2008;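 active = activation above a set limit, based on mean plus 3 SD of controls, cut at about 140% in these data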
Hsp70 act: Hsp70 transcriptional activators, primary screen, cell-based, HeLa, Hsp70 promoter luciferase, luminescence, 10 µM; AID 1203, 2008; HeLa Hsp70 promoter luciferase reporter; scaled: vehicle 0, proteasome-inhibitor control 100%; 200,000 tested, 0.04% active; activation, % at 10 µM;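 active = activation above the mean across all tested compounds plus 3 SD, cutoff set per campaign, cut at about 5.5% in these data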
Wee1 stabilizer: Wee1 degradation inhibitors, primary screen, cell-based, HeLa, Wee1K328M-luciferase, luminescence | HeLa Luc-Wee1K328M stability; 100% = proteasome inhibitor MG132 effect | reporter increase, % at 5 µM | 220,000 tested, 1.2% active;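 active = activation above the mean of all tested compounds plus 3 SD, set per screening run, cut at about 8.8% in these data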;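 also: cells exposed to compound for 20 h before luminescence read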
Target sequence (P30291 whole entry K328M): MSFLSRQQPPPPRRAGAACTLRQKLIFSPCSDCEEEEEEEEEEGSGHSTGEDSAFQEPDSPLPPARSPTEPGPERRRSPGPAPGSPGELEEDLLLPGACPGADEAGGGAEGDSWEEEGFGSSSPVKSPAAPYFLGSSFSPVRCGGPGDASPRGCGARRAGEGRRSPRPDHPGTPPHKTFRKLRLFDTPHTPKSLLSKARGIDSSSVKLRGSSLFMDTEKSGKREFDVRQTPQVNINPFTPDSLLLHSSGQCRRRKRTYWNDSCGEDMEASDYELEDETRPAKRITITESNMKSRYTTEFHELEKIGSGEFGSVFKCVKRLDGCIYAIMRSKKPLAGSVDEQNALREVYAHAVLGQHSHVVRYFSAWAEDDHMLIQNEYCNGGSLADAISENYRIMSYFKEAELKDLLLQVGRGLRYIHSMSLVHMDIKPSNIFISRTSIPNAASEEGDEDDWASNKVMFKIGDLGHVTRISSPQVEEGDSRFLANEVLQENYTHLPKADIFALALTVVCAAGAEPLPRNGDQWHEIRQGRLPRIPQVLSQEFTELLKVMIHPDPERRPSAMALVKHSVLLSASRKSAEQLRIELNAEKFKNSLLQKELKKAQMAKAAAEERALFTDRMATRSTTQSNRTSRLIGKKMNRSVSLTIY
NF-kB neuron act: activators of NF-kB expression in neurons, primary screen, cell-based, HTS | fold change at 12.5 µM | human neuronal cells, NF-kB reporter expression; active compounds read high | 190,000 tested, 1.6% active; in the data active = fold change above about 3.3
STAT1 act: STAT1 signaling activators, primary screen, cell-based, HTS, luciferase reporter. NIH 3T3 STAT1-luciferase reporter, IFN-gamma, luminescence; 100% = IFN-gamma alone, no compound. activation (% of control), % at 5.5 µM. 200,000 tested, 2.6% active;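 active = activation above the screen-wide mean activation plus 3 SD, cut at about 130% in these data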
APP transl inh: inhibitors of APP translation via 5'UTR reporter, primary screen, APP 5'UTR luciferase, SH-SY5Y cells | SH-SY5Y APP 5'UTR-luciferase reporter, luminescence | inhibition, % at 2 µM | 190,000 tested, 0.82% active;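 active = inhibition above a set limit, derived from the sample mean plus 3 SD, cut at about 45% in these data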
Of the large screens only hits and unclear results are named; the others gave an inactive call.

Cn1c(SCc2ccccc2F)nnc1-c1cnccn1	STAT1 act 136.7
CC1C/C(=C/c2cccn2C)C(=O)/C(=C/c2cccn2C)C1 (configuration not stated)	none
O=C(CSc1nnc(-c2ccccc2Cl)o1)Nc1ccccn1	none
Nc1cc(S(=O)(=O)Nc2ccc(Br)cc2)ccc1Cl	Wee1 stabilizer 9.4 (no result: APP 5'UTR act, Hsp70 act, NF-kB neuron act, STAT1 act, APP transl inh)
Cc1ccc(NC(=O)C2CCCN(c3ncccn3)C2)cc1F (configuration not stated)	NF-kB neuron act 3.5, STAT1 act 149
COc1ccc(N(Cc2cc3cc(OC)ccc3[nH]c2=O)C(=O)C2CCCO2)cc1 (configuration not stated)	none
COc1ccc(-n2c(C)cc(C(=O)CSc3ccc(NC(C)=O)cc3)c2C)cc1	none
CN1/C(=C\C(=O)c2cccnc2)C(C)(C)c2ccccc21	none
Cc1noc(NS(=O)(=O)c2ccc(N/C=C/C(=O)c3cccnc3)cc2)c1C	none
Cn1c(SCc2ccccc2F)nnc1-c1ccccn1	STAT1 act 142.5
CCC(=O)Nc1nnc(-c2ccc(Cl)s2)o1	Wee1 stabilizer 9.3
Cc1ccc(C(=O)Nc2nc(=O)n(C(=O)c3ccccc3Cl)s2)cc1	STAT1 act 141.0
CC1CN(c2ccc(C(F)(F)F)cc2[N+](=O)[O-])CCN1S(C)(=O)=O (configuration not stated)	none
O=S(=O)(c1cccc(-c2nc3ccccc3s2)c1)N1CCCC1	none
O=C1CSC(c2ccccc2)N1CC12CC3CC(CC(O)(C3)C1)C2 (configuration not stated)	Wee1 stabilizer 13
COc1ccc(OC)c(C2=C[N+](=O)C(C)(C)C(C)(C)N2[O-])c1	none
COc1ccc(-c2nc(CN(C)C(C)c3ccon3)c(C)o2)c(C)c1C (configuration not stated)	none
CCn1c(C(=O)OC)cc2c1ccn2-c1ccc(F)cc1	STAT1 act 144.3
CCN(CC)S(=O)(=O)c1ccc(C(=O)Nc2nnc(-c3ccco3)o2)cc1	none
C[C@]12CC[C@@H]3c4ccc(O)cc4CC[C@H]3[C@@H]1C[C@@H](O)[C@@H]2O[C@@H]1O[C@H](C(=O)O)[C@@H](O)[C@H](O)[C@H]1O	none
COC(=O)c1cc(-c2c(C)nn(-c3ccccc3)c2C)n[nH]1	NF-kB neuron act 5.94
O=C(NC(=S)Nc1ccccc1N1CCOCC1)c1ccc(-c2ccccc2F)o1	none (no result: APP 5'UTR act, Hsp70 act, NF-kB neuron act, STAT1 act, APP transl inh)
COc1cccc(/C=C/C(=O)c2ccc[nH]2)c1	APP 5'UTR act 201, NF-kB neuron act 6.6
OCc1cn(-c2ccccc2)nc1-c1ccc(-c2nn(-c3ccccc3)cc2CO)cc1	none
COc1cc(C2SCCS2)cc(Br)c1Oc1ncccc1[N+](=O)[O-]	Wee1 stabilizer 13 (no result: APP 5'UTR act, Hsp70 act, NF-kB neuron act, STAT1 act, APP transl inh)
CCOC(=O)C1CCCN(C(=O)c2ccc([N+](=O)[O-])cc2)C1 (configuration not stated)	none
N/C(=N\N=C\c1ccc(O)cc1)c1nonc1N	NF-kB neuron act 5.13
Cc1nc2ccc(NC(=O)COc3ccccc3F)cc2s1	none
CN(c1cccc(NC(=O)c2ccc(N(C)S(=O)(=O)c3ccccc3)cc2)c1)S(C)(=O)=O	none
O=C(Nc1ccccn1)c1ccc([N+](=O)[O-])o1	NF-kB neuron act 4.3
Cc1cc2nc(-c3ccc(SCC(=O)NC(C)C)nc3)[nH]c2cc1C	none
CC(=O)c1cnc2cc(-c3ccc(Cl)cc3)nn2c1C	NF-kB neuron act 3.59, STAT1 act 137.7
Oc1ccc(Cl)cc1/C=C/c1ccc2cccc(O)c2n1	none
O=C(Cn1cnc2c(nnn2Cc2ccc(F)cc2)c1=O)NCC1CCCO1 (configuration not stated)	none
Cc1cc(/C=N/n2c(COc3ccccc3C)nc3ccccc3c2=O)c(O)c([N+](=O)[O-])c1	APP transl inh 45.0
COc1cccc(/C=N\NC(=O)Cn2nnc3ccccc32)c1O	NF-kB neuron act 3.3
COc1cccc(-c2nn[nH]n2)c1O	none
O=C(NCc1ccco1)Nc1ccc(Br)cc1Cl	STAT1 act 133.1
CCCCOC(=O)Nc1nnc(C(C)C)s1	STAT1 act 130
Cc1cc(C)nc(Nc2nc3ccccc3s2)n1	APP 5'UTR act 147.2, STAT1 act 129.1
Cc1ccc(OC(=O)COc2ccccc2C)c(-n2nc3ccccc3n2)c1	NF-kB neuron act 3.8
Cc1ccc(C(=O)OCCN(C)Cc2ccccc2)cc1	Wee1 stabilizer 9.2
CCCCCCCCC(=O)N/N=C(\C)c1cccnc1	none
O=C(COC(=O)Cn1cnc2ccccc21)Nc1cc(S(=O)(=O)N2CCOCC2)ccc1Cl	none (no result: APP 5'UTR act, Hsp70 act, NF-kB neuron act, STAT1 act, APP transl inh)
Cc1cc(NC(=O)CSc2nc(C(C)(C)C)nc3ccccc23)no1	APP transl inh 49
CCCc1nn(C)c(C(=O)Nc2ccc(C)c(C)c2)c1Cl	STAT1 act 129.9
CCCCOC(=O)Nc1ccc(N2CCOCC2)cc1	none
CCOC(=O)c1c(NC(=O)CC(C)C)sc(C(C)=O)c1C	NF-kB neuron act 5.92
CNc1cc([N+](=O)[O-])ccc1N/C=C/C(=O)c1ccc2c(c1)OCO2	STAT1 act 134.6
CCN1C=CC(=C2C(=O)c3ccccc3C2=O)C=C1	APP transl inh 69.8
Cc1nc(SCc2ccccc2)c([N+](=O)[O-])[nH]1	none
CC(C)Cc1cc(C(=O)NCc2cccs2)no1	STAT1 act 133.5
CN(C)c1ccc(N=C/C=C2\N(C)c3ccccc3C2(C)C)cc1	APP 5'UTR act 142.8
Cc1nonc1C(=O)N/N=C/c1ccccc1	STAT1 act 132.4
CCCC(=O)N1CCN(c2ccc(NC(=O)c3cc4ccccc4o3)cc2)CC1	none
CCc1c(C#N)c(SCCC(=O)Nc2ccc(OC)cc2)nc2c1C(=O)CC(C)(C)C2	none
Cc1ccc(C(=O)NCCc2ccc(F)cc2)s1	APP 5'UTR act 161.7, NF-kB neuron act 4.19, STAT1 act 129.1
CS(=O)(=O)N(CC(O)Cn1c2ccccc2c2ccccc21)c1ccccc1 (configuration not stated)	none
CN(C)c1ccc(C2C3=C(CCCC3=O)OC3=C2C(=O)CCC3)cc1	none
O=C(Nc1ccc(NC(=O)c2ccco2)nc1)c1ccccn1	none
C(=N\Nc1nc(-c2ccccc2)cs1)/c1cccs1	NF-kB neuron act 7.37, STAT1 act 144.9
O=C(Nc1cccc2ccccc12)c1ccc([N+](=O)[O-])s1	NF-kB neuron act 3.8
CC(=O)c1cccc(NC(=S)NC(=O)c2ccccc2)c1	NF-kB neuron act 3.77, STAT1 act 132.7
